For part of these data: Measured potencies and affinities stand elsewhere.
Tests used:
[1] = system: Staphylococcus aureus; test: Antibacterial activity against Staphylococcus aureus MRSA ATCC 43300 (CO-ADD:GP_020); MIC in CAMBH media using NBS plates, by Resazurin F(560/590); type: functional; details: Concentration 20 uM, ASSAY_TEST Inhibition of Bacterial Growth, detection method Resazurin, Fluorescence (ex560/em590), MEDIA CAMHB, plate type 384well, CORNING #3640, time 18 hr
[2] = system: Acinetobacter baumannii; test: Antibacterial activity against Acinetobacter baumannii ATCC 19606 (CO-ADD:GN_034); MIC in CAMBH media using NBS plates, by Resazurin F(560/590); type: functional; details: Concentration 20 uM, ASSAY_TEST Inhibition of Bacterial Growth, detection method Resazurin, Fluorescence (ex560/em590), MEDIA CAMHB, plate type 384well, CORNING #3640, time 18 hr
[3] = system: Escherichia coli; test: Antibacterial activity against Escherichia coli ATCC 25922 (CO-ADD:GN_001); MIC in CAMBH media using NBS plates, by Resazurin F(560/590); type: functional; details: Concentration 20 uM, ASSAY_TEST Inhibition of Bacterial Growth, detection method Resazurin, Fluorescence (ex560/em590), MEDIA CAMHB, plate type 384well, CORNING #3640, time 18 hr
[4] = system: Klebsiella pneumoniae; details: Concentration 20 uM; ASSAY_TEST Inhibition of Bacterial Growth; detection method Absorption (OD600); MEDIA CAMHB; plate type 384well; NBS; CORNING #3640; time 18 hr
[5] = system: Candida albicans; details: 20 µM
[6] = system: Cryptococcus neoformans; details: Concentration 20 uM; ASSAY_TEST Inhibition of Fungal Growth; detection method Resazurin; Absorption (OD600-OD570); plate type 384well; NBS; CORNING #3640

SMILES | Inhibition [1] | Inhibition [2] | Inhibition [3] | Inhibition [4] | Inhibition [5] | Inhibition [6]
COc1ccccc1/C=C1\Cc2ccccc2C1=O | -0.35% | 7.42% | -7.65% | 12% | 10.8% | -2%
S=c1c2nc[nH]c2ncn1CCSC1=NC=NC2=NC=NC21 (stereo unspecified) | 4.54% | -14.19% | 7.44% | 7.27% | 5.38% | -9.8%
O=C1/C(=N\c2cccc(Cl)c2)CC(c2ccc(Cl)cc2)N1c1cccc(Cl)c1 (stereo unspecified) | 20.38% | -11.7% | 10.42% | 18.13% | -2.19% | -8.61%
NS(=O)(=O)c1ccc(Cl)cc1[N+](=O)[O-] | -0.55% | -3.88% | 8.03% | 12.78% | 3.7% | 15.75%
CCCCC(=O)N(CCC)CCC | 2.53% | -12.7% | 10.06% | 7.98% | -2.94% | -14.22%
Oc1ccccc1-c1nc2c3ccccc3c3ccccc3c2[nH]1 | 17.7% | 0.13% | 3.46% | 14.09% | 6.21% | -5.55%
N#CC1=C2CCCCC2(O)NC1=O (stereo unspecified) | 6.52% | -3.34% | 7.41% | 2.61% | -0.03% | -5.83%
O=c1cc(-c2ccccc2)oc2ccc(O)cc12 [6-HYDROXYFLAVONE] | -4.33% | -2.45% | -5.6% | 8.45% | 7.78% | -10.88%
O=C(Nc1cccc(Cl)c1)Nn1cnnc1 | 17.05% | 8.62% | 2.61% | 6% | 3.98% | -3.41%
CN(C)CC1C2CCC(C2)C1O (stereo unspecified) | 7.18% | -12.67% | 8.84% | 23.62% | 0.82% | -7.67%
C#C[C@]1(O)CC[C@H]2[C@@H]3CCC4=Cc5oncc5C[C@]4(C)[C@H]3CC[C@@]21C [DANAZOL] | -10.91% | 2.93% | 12.68% | 6.03% | 0.72% | -10.04%
O=c1cc(-c2cccnc2)oc2c1ccc1ccccc12 | 20.75% | -10.07% | 18.5% | -1.55% | 29.4% | -11.93%
O/N=C(/c1ccccc1)c1ccc2c3c(cccc13)CC2 | -1.68% | -12.52% | 6.08% | 9.85% | 11.2% | -8.52%
COc1cc(/C=C2\CCOC2=O)cc(OC)c1OC | 4.75% | 13.86% | 8.29% | 12.15% | 2.88% | -2.47%
O=c1c(O)cccc2cc(O)c(O)c(O)c12 [PURPUROGALLIN] | -28.9% | 1.69% | 13.14% | 21.3% | 53.6% | -25.98%
ClC(Cl)(Cl)C1=Nc2c(nnn2Cc2ccccc2)CN1 | 1.51% | 7.83% | 14.39% | 3.07% | -3.28% | -12.54%
COc1ccc2nc3cc(Cl)ccc3c(C#N)c2c1 | 10.22% | 12.04% | 6.91% | 7.74% | 4.11% | -4.51%
N#Cc1nnn(-c2ccc(Cl)cc2)c1N | 17.83% | 3.74% | 11.71% | -5.78% | 0.88% | -4.67%
CCOC(=O)c1cc(-c2ccccc2)nc2ccc(C)cc12 [NEOCINCHOPHEN] | 2.82% | 5.48% | -14.74% | 14.7% | 9.92% | 24.59%
Cc1cc2cc3n(c2nn1)N=C(Cl)CC3 | 10.12% | 6.88% | -0.69% | 18.79% | 2.37% | -3.5%
CCOC(=O)CC1(C)NC(C(=O)O)C(C)(C)S1 (stereo unspecified) | -14.37% | 0.02% | -11.39% | 5.07% | 3.25% | 0.86%
Nc1nc2cc([N+](=O)[O-])ccc2[nH]1 | 15.13% | -11.46% | 3.91% | 4.78% | 0.21% | -13.6%
CCOC(=O)Nc1ccc2[nH]c(-c3cscn3)nc2c1 | 14.96% | -19.41% | 13.31% | 4.63% | -2.03% | -11.31%
Cc1cc(NC(=O)Nc2cc(Cl)ccc2C)no1 | -16.99% | 4.24% | -3.34% | 4.74% | 19.4% | -2.52%
Nc1ncnc2c1ncn2C1C=C(CO)C(O)C1O (stereo unspecified) | 4.94% | -16.45% | 9.33% | 9.87% | 1.07% | -6.12%
Cc1c(COC(=O)NC(C)C)c(COC(=O)NC(C)C)c2n1CS(=O)(=O)C2 | 22.95% | -7.7% | 11.68% | 15.71% | 3.64% | -8.35%

SMILES | Inhibition [1] | Inhibition [2] | Inhibition [3] | Inhibition [4] | Inhibition [5] | Inhibition [6]
Nc1ccc(Nc2ccccc2)c(S(=O)(=O)O)c1 | 8.54% | 9.36% | -14.68% | 15.42% | 18.9% | 17.91%
CN(CC(=O)O)Cc1oc(CO)cc(=O)c1O | 10.58% | -10.6% | 6.09% | 19.22% | 0.31% | -9.52%
N#Cc1ccc(NC2c3ccccc3CC2O)cc1 (stereo unspecified) | -13.68% | -7.5% | -15.24% | 3.05% | 0.94% | 8.31%
COC(=O)CC1OCC=C2CN3CCC45C6=CC(=O)C(=O)C([N+](=O)[O-])=C6NC4C1C2CC35 (stereo unspecified) | 12.88% | -13.17% | 11.73% | 18.83% | -2.29% | -2.47%
O=c1[nH]nc(-c2cc(-c3ccccc3)nc3ccccc23)o1 | 7.26% | -11.03% | 4.61% | 4.91% | 0.17% | -2.09%
Nc1ccccc1SC1CC(=O)N(c2ccccc2Cl)C1=O (stereo unspecified) | -6.84% | 10.38% | -12.68% | 6.14% | 15% | -0.17%
NC1=C2C(=O)c3ccccc3C(=O)C2=C(N)CC1 | -13.27% | 1.08% | -5.53% | 8.56% | 22.9% | -5.51%
OC(c1ccccc1)(c1ccccc1)c1nccn1-c1ccccc1 | 0.11% | -3.61% | 5% | 3.43% | 1.72% | -7.88%
Cc1ccc(C#CC(C)(O)C(C)(C)C)cn1 (stereo unspecified) | 4.47% | 10.01% | 1.4% | 18.58% | 7.24% | -1.46%
Cl.Nc1ncnc2c(C3OC(CO)C(O)C3O)c[nH]c12 (stereo unspecified) | 3.2% | 11.32% | -11.86% | 9.96% | 2.09% | -0.14%
NC(=O)Nc1n[nH]c(-c2ccccc2)n1 | -5.91% | -11.11% | -7.81% | 2.72% | 1.88% | 1.04%
CC(C)COc1nc2c(c(=O)n(C)c(=O)n2C)n1C | -1.72% | 11.63% | 12.8% | 5.36% | 2.67% | -14.97%
C=CCN=C(NC#N)SC | -6.06% | -0.66% | -1.07% | 5.62% | -0.02% | 0.87%
NC(=O)Cc1ccc2c(c1)[nH]c1ccccc12 | 5.19% | -14.3% | 7.64% | 6.47% | 5.86% | -8.43%
O=c1oc(-c2ccccc2)c(-c2ccccc2)c2ccccc12 | 13.22% | 4.08% | 7.81% | 4.41% | 1.88% | -4.28%
C=CCNc1ncnc2sc(SC)nc12 | -6.85% | 14.45% | 5.94% | 7.44% | 10.1% | -10.12%
CCC1=[N+]([O-])[N+]([O-])=C(c2ccccc2)/C1=N/O | 10.92% | 10.01% | -4.02% | 8.43% | 7.14% | -1.35%
CCOC(=O)/C(C#N)=C/c1cccc(C)c1 | 35.48% | 11.54% | 20.45% | 6.23% | 19.3% | -0.16%
CCOC(=O)CC(=O)NC(C)(C)CCCCC(C)(C)NC(=O)CC(=O)OCC | -5.26% | -12.04% | 17.83% | 13.05% | -0.86% | -4.13%
CCSc1nc(O)cc(O)n1 | 23.71% | -7.74% | 11.78% | 13.65% | 4.28% | 3.85%
O=C(C(=O)c1cccnc1)c1cccnc1 | 7.87% | -9.17% | 12.61% | 6.86% | -0.57% | -3.14%
Cn1cnc([N+](=O)[O-])c1N=C(N)N | -12.1% | -2.18% | 11.15% | 7.43% | -4.73% | 1.78%
CC1(c2ccc3ccccc3c2)CCC(=O)O1 (stereo unspecified) | 11.1% | -6.13% | 7.71% | 5.94% | 2.15% | -9.46%
Cc1cc(N(C)C)ccc1/N=N/c1ccc2ncccc2c1 | 1.18% | -8.44% | 5.41% | 5.32% | 3.26% | -12.5%
CCOC(=O)c1nc(SC)n(C)c1C(=O)OCC | 10.21% | -12.95% | 18.32% | 2.22% | 0.39% | -13.08%

Source: ChEMBL document CHEMBL4296182, “CO-ADD screening of NIH NCI Diversity Set V”
